Screening results (PubChem)
In the library only some 1.2% were active in any assay of this set; here they are far more common.
KCNH2 3.1 inh: KCNH2 3.1 (human) potassium channel inhibition; activity change, % (tested at about 1.8 µM); U2OS KCNH2 3.1, thallium flux FluxOr; hits give low values; 340,000 tested, 0.95% active;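 active = maximum activity change below -70%; inconclusive = maximum activity change from -70% to -50%; inactive = maximum activity change above -50%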;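 also: thallium influx rate constant from kinetic fluorescence after stimulation buffer; % is scaled to controls: 0 for no effect and ±100 for the full control effect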
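Steps: virus added to U2OS suspension (4 h, RT, dark); medium with 10% FBS added, cells plated, 37 C overnight; FluxOr/Red40 loading buffer 45 min RT; stimulation buffer, 2 min kinetic read; rate constant normalized.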
KCNH2 WT inh: KCNH2 (human, wildtype) channel inhibition; Q12809; activity change, % at 1.84 µM; U2OS, BacMam KCNH2, thallium flux FluxOr; hits give low values; 340,000 tested, 0.37% active;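 active = maximum activity change below -70%; inconclusive = maximum activity change between -70% and -50%; inactive = maximum activity change above -50%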; also: % is scaled to controls: 0 for no effect and ±100 for the full control effect
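U2OS cells transduced with wild-type KCNH2 virus are loaded with FluxOr dye for 45 min, and thallium flux is measured in kinetic reads before and after stimulation buffer. Rate constants are normalized to DMSO controls.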
Apoferritin bind: binds horse apoferritin like a general anesthetic; apoferritin/1-aminoanthracene competitive binding, fluorescence; 350,000 tested, 0.074% active; P02791; Potency, µM (series often up to 77.5 µM), without a hit: at the highest dose activity change, negative = displacement, actives largely listed as inhibitors; AID 485281; also: potency is read from the fitted curve at half-maximal effect; % is scaled to controls: 0 for no effect and ±100 for the full control effect; nearly all actives have a fitted effect of over 20% in size
Target sequence (P02791 2-175 limits assumed): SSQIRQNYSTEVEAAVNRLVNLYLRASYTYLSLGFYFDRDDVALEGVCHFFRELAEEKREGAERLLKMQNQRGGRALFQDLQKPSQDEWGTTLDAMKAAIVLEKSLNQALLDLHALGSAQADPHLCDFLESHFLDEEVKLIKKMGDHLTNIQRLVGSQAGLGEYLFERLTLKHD
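Horse-spleen apoferritin (10 uM) was mixed with 50% saturated 1-aminoanthracene in PBS, exposed to compounds for 10 min at room temperature, and read for fluorescence (ex 380 nm, em 535 nm). Competitive displacement was fitted with a four-parameter Hill equation.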
S-ASM inh: human S-ASM enzyme inhibition; AID 504937; P17405; 340,000 tested, 0.006% active; placental ASM, HMU-PC fluorogenic substrate, 60 min; Potency, µM (series often up to 57.5 µM), without a hit: at the highest dose activity change, negative = inhibition, hits mostly inhibitors; also: potency is read from the fitted curve at half-maximal effect
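Fluorogenic HMU-PC substrate (9 uM final) is turned over by placental ASM in 60 min at 37 C after a 10 min compound preincubation. Reaction ended by alkaline stop (pH 10), with fluorescence read at 386/447 nm.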
mIDH1 inhibitor: inhibitors of human mutant IDH1 R132H | IDH1-R132H enzyme, NADPH consumption, diaphorase/resazurin fluorescence | Potency, µM (titrated, usually from 76.6 µM), without a hit: at the top dose activity change, negative = inhibition, actives largely listed as inhibitors | 390,000 tested, 0.093% active; also: potency is read from the fitted curve at half-maximal effect; % is scaled to controls: 0 for no effect and ±100 for the full control effect; nearly all actives have a fitted effect of over 65% in size
Target sequence (O75874 whole entry R132H, stated change not applied): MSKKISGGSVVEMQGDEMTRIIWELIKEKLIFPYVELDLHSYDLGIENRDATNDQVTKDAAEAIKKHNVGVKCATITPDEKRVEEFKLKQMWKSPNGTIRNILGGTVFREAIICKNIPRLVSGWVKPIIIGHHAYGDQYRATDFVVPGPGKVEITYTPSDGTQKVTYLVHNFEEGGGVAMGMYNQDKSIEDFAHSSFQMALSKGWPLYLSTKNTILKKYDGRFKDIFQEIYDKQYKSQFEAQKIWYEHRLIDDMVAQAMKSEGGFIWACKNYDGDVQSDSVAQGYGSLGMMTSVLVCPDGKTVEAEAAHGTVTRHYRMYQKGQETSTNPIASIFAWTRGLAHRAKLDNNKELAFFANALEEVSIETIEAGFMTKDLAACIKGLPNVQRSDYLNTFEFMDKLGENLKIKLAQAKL
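IDH1-R132H (0.5 ug/mL dispensed) in pH 7.5 Tris buffer was preincubated 30 min with compound, then given a substrate mix of 0.016 mM NADPH and 2 mM alpha-KG for 80 min at room temperature; remaining NADPH was read by diaphorase/resazurin fluorescence.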
The depositor's hits bear a star; ? = inconclusive; · = no result given; [ ] = another dose, or the depositor's remark. Unless noted, calls follow the shape of the dose curve; as a rule, active = well fitted inhibition curve with a large enough effect; inconclusive = small, poorly fitted or top-dose-only effect; inactive = no such curve, though single readings can be large or run the other way.

SMILES	KCNH2 3.1 inh	KCNH2 WT inh	Apoferritin bind	S-ASM inh	mIDH1 inhibitor
COc1ccc(CC2(CO)CCN(Cc3cccc4nccnc34)CC2)cc1	-30	1	?	5%	-1%
COc1ccccc1OCCCCN1CCN(C(c2ccccc2)c2ccccc2)CC1	-93*	-49	-7%	-2%	1%
c1ccc2c(C3=NNC(=NC4CC4)SC3)c[nH]c2c1	8	-10	4%	3%	-8%
CC(=O)c1ccc(N=C2C(=O)Nc3ccccc32)cc1	5	2	-7%	-1%	26µM*
CC1(C)CC(=O)CC2(C1)NCC(c1ccccc1)c1c2[nH]c2ccccc12 (centres undefined)	-102*	-75*	-16%	-2%	-1%
CCN(CC)C(=O)c1sc2c(c1C)c(=O)n(Cc1ccccc1)c(=O)n2Cc1ccc(Cl)cc1	·	·	7%	·	11%
CCc1c(C)sc2c1CCN(Cc1cccc(F)c1)C2c1ccccc1 (centres undefined)	·	·	-4%	·	-8%
CC(C)CCCC(C)CCCC(C)CCCC(C)C(=O)O (centres undefined)	·	·	-11%	·	·
CCCN1CCN(CC(=O)Nc2nc3ccccc3s2)CC1	-9	17	-3%	0%	-11%
CCN(C(=O)c1ccc(=O)n(C)n1)c1c(N)n(Cc2ccccc2)c(=O)[nH]c1=O	-92*	-1	·	3%	-3%
O=C(C[n+]1cc(Br)cc(Br)c1)c1cccc([N+](=O)[O-])c1	-80*	-9	-9%	-1%	5%
CC(C)(C)c1ccc(Cn2c(=N)n(CC(O)c3ccco3)c3ccccc32)cc1 (centres undefined)	?	-85*	?	-4%	0%
O=C(CSc1nnc(COc2ccccc2)o1)c1ccccc1	-99*	5	?	-2%	4%
CCN1CCN(C(=O)Nc2cccc(C(F)(F)F)c2)CC1	-79*	5	8%	1%	5%
CC(=O)Nc1ccc(SCC(=O)NC(=O)c2ccc(S(=O)(=O)N(C)C)cc2)cc1	11	-94*	·	2%	-1%
COc1ccc(C2CC(c3ccccc3)Oc3cc(C)c(Cl)c(C)c32)cc1 (centres undefined)	·	·	14%	·	·
CN(C)CCN(Cc1ccco1)C(=O)c1oc2ccccc2c1NC(=O)c1cccc(F)c1	·	·	?	·	20%
C[C@H]1[C@H](C)CC[C@]2(C=O)CC[C@]3(C)C(=CC[C@@H]4[C@@]5(C)C[C@@H](O)[C@H](O)[C@@](C)(CO)[C@@H]5CC[C@]43C)[C@H]12	·	·	-13%	·	·
COc1ccc(C(=O)CC(=O)c2ccc(C(C)(C)C)cc2)cc1	-8	5	-2%	7%	-9%
COc1ccc(/C=N/NC(=O)c2ccc(O)cc2)cc1CN1CCCc2ccccc21	-5	-6	?	-20%	4%
COc1cccc(-c2nc3c(c(C)nn3-c3ccccc3)c3cc(OC)c(OC)cc23)c1	·	·	10%	·	?
O=C1C=CC(=O)N1c1ccccc1N1C(=O)C=CC1=O	-193*	-135*	·	-3%	-8%
CCCC(C)C(=O)Nc1cccc(NC(C)=O)c1 (centres undefined)	-92*	-21	0%	2%	7%
CCCN(CCC)CCCNC(=O)c1sc2nc3n(c(=O)c2c1C)CCC3	·	·	1%	·	22%
COc1ccc(S(=O)(=O)CCC(=O)N2CCN(c3ccc([N+](=O)[O-])cc3)CC2)cc1	?	9	-7%	-10%	-18%
SMILES	KCNH2 3.1 inh	KCNH2 WT inh	Apoferritin bind	S-ASM inh	mIDH1 inhibitor
Cc1ccc(NS(=O)(=O)c2cc(C(=O)N3CCc4ccccc4C3)ccc2Cl)cc1	0	-261*	-19%	-12%	1%
CCn1cc(C(=O)N2CCN(c3ccccc3OC)CC2)c(=O)c2cc(S(=O)(=O)N3CCC(C)CC3)ccc21	·	·	-17%	·	-3%
CCOc1ccccc1-c1nc(C(N)=O)c2[nH]c(=O)n(-c3ccc(F)cc3)c2n1	-84*	-12	-9%	100%	1%
Cc1ccc(C(C(=O)NC2CCCC2)N(C(=O)Cc2cccs2)c2ccc3c(c2)OCCO3)cc1 (centres undefined)	-36	-23	-9%	2%	?
COC(=O)/C=C/c1cc(O)ccc1O	·	·	-11%	·	·
Cc1c(-c2ccccc2)[nH]n2c(=O)c3c(nc12)CCCC3	-92*	7	-7%	-1%	5%
COC(=O)C(Cc1ccccc1)NS(=O)(=O)c1cc(Br)ccc1Br (centres undefined)	·	·	-20%	·	·
Nc1cccc(-c2nnc3n2CCCCC3)c1	2	-4	-1%	1%	0%
CCn1c(=O)c2c(nc3n2CCCN3CCc2ccc(OC)c(OC)c2)n(C)c1=O	-72*	1	6%	4%	4%
CC(Oc1cccc(Br)c1)C(=O)NNC(=O)c1ccccn1 (centres undefined)	6	-6	·	8%	-9%
O=C(NCc1cccc(Cl)c1)C1CCCN(c2ncnc3onc(-c4ccc(F)cc4)c23)C1 (centres undefined)	·	·	27%	·	7%
Brc1ccc2c(c1)OCCOCCOc1cc(Br)ccc1OCCOCCOCCO2	-96*	-88*	26%	-13%	1%
COc1cc(/C=C(\C#N)c2nc3ccccc3c(=O)[nH]2)cc(OC)c1OC	·	·	11%	·	-7%
CCN(CC)CCCCn1c(-c2ccccc2)nc2c(N(CCOC)CCOC)nc(C)nc21	·	·	-10%	·	·
FC(F)(F)c1nc2nc(Cl)c(Cl)nc2[nH]1	-71*	17	·	·	13%
CCc1ccc(S(=O)(=O)c2cn(C)c3cc(N4CCCCC4C)c(F)cc3c2=O)cc1 (centres undefined)	·	·	13%	·	-9%
OC(COCc1ccc(Cl)cc1)CN1CCN(CC(O)COCc2ccc(Cl)cc2)CC1 (centres undefined)	-88*	2	-9%	-1%	1%
COc1c(Cl)cc(C(=O)N(Cc2ccc(C)o2)C2CCS(=O)(=O)C2)cc1Cl (centres undefined)	·	·	-20%	·	-7%
Cc1ccc(C2C(=O)N(C3CCCCCC3)CC(=O)N2CCC2=CCCCC2)cc1 (centres undefined)	·	·	-11%	·	0%
CNC(=O)c1ccc(CN(C)CC(=O)Nc2ccccc2C(=O)NC2CC2)cc1	-72*	6	·	-4%	4%
CN(C)c1ccc(N=Nc2ccccc2C(=O)OCC(=O)N2CCCC2)cc1	-83*	-26	-22%	-16%	9%
O=C(c1ccc([N+](=O)[O-])cc1)N1CCN(C(=O)C2CCCCC2)CC1	-71*	0	-6%	3%	19%
